Test results as given in the supplement of paper PMC10849652.
The full data set covers some 7,900 targets. This sample favours those with a hit. About 0.6% of all pairs of compound and target were hits. Unmarked numbers belong to inactive results.

Legend:
Test in all cases: log2 fold change, soluble protein after heating vs DMSO (PISA); higher = thermal stabilisation; K562 cells, 10 uM, 30 min; active = over 0.2 and 3.5 SD of the protein, either way, in both replicates (recomputed)
erlotinib = compound: C#Cc1cccc(Nc2ncnc3cc(OCCOC)c(OCCOC)cc23)c1 [erlotinib]
Summary of the method: (§1)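 Values are thermal stability changes relative to control samples and are taken from duplicates. They are stated as log2 fold changes. Before quantification by TMTpro 16plex LC-MS/MS with equalised channel sums, K562 cells at 2×10^6 cells/mL were treated with 10 μM compound for 30 min, heated in aliquots for 3 min across 48°C-58°C, pooled, extracted in PBS with 0.5% NP-40 at 4°C, and centrifuged at 21,000xg for 90 min to give the soluble supernatant.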

[1] = compound: C/C(=N\NC(=O)C1=CC(=CC=C1)S(=O)(=O)N2CCOCC2)/C3=C(C=CC(=C3)Cl)O
Summary of the method: as §1

[2] = compound: C1=CC(=C(C=C1Cl)C2=NC3=NC=CN=C3C(=N2)NC4=CC=NC=C4)F
Summary of the method: as §1

[3] = compound: C1=CC(=CC=C1C2=NC3=C(N2)C=C(C=C3)C(=O)N)OC4=CC=C(C=C4)Cl
Summary of the method: as §1

[4] = compound: C1=CC2=C(C=CC(=C2)/C=C\3/C(=O)NC(=NCC4=CC=CS4)S3)N=C1
Summary of the method: as §1

[5] = compound: C1=CC2=NC=CN=C2C=C1/C=C/3\C(=O)NC(=O)S3
Summary of the method: as §1

[6] = compound: C1=CC=C(C=C1)C2=NC(=C(N2)C3=CC=NC=C3)C4=CC(=C(C=C4)Cl)O
Summary of the method: as §1

[7] = compound: C1=CC=C2C(=C1)C3=NNC4=CC=CC(=C43)C2=O
Summary of the method: as §1

[8] = compound: C1CCN(C1)C(=O)NC2=CC=CC(=C2)NC3=NC=C(C(=N3)NCCC4=CN=CN4)Br
Summary of the method: as §1

[9] = compound: C1CN(CCC1(CC2=CC=C(C=C2)Cl)N)C3=NC=NC4=C3C=CN4
Summary of the method: as §1

Chain of UniProt P24863 (P24863 whole entry, looked up): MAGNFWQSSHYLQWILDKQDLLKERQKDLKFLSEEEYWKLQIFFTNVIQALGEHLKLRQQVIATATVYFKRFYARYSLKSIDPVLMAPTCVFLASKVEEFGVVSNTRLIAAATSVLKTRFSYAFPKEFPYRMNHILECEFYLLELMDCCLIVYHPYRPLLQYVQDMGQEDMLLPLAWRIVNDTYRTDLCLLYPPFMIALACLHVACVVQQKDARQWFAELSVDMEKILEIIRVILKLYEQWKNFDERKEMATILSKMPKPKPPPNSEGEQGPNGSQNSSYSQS
Chain of UniProt O75208 (O75208 whole entry, looked up): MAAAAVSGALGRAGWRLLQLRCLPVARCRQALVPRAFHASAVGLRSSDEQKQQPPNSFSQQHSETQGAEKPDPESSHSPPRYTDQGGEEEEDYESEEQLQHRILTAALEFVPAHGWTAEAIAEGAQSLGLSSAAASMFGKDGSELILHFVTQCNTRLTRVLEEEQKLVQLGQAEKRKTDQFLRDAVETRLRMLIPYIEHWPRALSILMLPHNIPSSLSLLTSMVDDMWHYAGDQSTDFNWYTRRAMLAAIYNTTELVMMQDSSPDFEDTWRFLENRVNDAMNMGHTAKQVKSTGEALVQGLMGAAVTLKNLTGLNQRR
Chain of UniProt Q96KA5 (Q96KA5 whole entry, looked up): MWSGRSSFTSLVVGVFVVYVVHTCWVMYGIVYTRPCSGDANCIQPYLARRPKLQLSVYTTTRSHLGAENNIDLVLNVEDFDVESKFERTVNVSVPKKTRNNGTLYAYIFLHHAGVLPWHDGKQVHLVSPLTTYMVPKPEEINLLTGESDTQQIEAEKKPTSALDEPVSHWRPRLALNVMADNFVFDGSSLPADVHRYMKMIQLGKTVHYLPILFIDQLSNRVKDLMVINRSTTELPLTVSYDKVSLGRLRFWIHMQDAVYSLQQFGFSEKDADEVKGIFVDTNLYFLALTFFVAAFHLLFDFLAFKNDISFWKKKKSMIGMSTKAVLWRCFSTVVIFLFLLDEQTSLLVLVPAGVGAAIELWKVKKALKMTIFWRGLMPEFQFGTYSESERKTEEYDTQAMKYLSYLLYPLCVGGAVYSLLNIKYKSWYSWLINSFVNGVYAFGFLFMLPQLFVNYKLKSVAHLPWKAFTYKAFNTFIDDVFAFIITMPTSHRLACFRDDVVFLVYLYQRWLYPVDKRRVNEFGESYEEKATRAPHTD
Chain of UniProt P60033 (P60033 whole entry, looked up): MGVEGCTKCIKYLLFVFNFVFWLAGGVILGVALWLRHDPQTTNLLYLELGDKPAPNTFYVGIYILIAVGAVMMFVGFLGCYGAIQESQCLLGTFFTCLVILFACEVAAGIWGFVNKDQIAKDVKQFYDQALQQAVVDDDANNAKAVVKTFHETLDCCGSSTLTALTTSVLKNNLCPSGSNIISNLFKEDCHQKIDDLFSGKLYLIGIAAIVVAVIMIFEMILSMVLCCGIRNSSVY
Chain of UniProt Q70SY1 (Q70SY1 whole entry, looked up): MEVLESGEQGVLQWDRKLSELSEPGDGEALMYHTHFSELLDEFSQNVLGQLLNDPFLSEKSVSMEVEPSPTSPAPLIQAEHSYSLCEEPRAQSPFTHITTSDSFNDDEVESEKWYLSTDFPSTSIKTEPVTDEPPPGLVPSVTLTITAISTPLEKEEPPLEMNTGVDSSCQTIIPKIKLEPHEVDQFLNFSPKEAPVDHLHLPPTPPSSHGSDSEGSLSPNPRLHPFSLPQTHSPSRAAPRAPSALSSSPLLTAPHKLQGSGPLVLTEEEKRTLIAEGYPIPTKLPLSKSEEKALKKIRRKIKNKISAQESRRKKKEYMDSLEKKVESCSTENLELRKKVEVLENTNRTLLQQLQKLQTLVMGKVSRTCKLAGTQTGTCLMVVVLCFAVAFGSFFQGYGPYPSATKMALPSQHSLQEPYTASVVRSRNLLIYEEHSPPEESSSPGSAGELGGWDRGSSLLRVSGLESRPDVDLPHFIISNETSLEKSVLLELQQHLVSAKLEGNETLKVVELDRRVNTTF
Chain of UniProt Q9Y3X0 (Q9Y3X0 whole entry, looked up): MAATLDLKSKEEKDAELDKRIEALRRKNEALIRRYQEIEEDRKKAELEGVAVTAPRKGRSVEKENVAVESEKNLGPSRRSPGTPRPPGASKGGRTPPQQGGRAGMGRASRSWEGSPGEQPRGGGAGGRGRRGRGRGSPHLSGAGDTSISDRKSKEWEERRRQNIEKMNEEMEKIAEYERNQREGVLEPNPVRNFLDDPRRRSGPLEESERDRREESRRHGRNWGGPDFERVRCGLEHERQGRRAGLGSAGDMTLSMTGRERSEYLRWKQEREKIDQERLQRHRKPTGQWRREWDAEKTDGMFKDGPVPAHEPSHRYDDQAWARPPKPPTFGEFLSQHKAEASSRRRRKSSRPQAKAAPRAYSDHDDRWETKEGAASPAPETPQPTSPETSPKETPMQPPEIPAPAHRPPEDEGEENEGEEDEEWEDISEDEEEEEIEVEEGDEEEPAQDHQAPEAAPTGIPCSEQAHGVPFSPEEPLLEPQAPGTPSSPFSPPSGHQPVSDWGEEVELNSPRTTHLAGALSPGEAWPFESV
Chain of UniProt Q96GQ5 (Q96GQ5 whole entry, looked up): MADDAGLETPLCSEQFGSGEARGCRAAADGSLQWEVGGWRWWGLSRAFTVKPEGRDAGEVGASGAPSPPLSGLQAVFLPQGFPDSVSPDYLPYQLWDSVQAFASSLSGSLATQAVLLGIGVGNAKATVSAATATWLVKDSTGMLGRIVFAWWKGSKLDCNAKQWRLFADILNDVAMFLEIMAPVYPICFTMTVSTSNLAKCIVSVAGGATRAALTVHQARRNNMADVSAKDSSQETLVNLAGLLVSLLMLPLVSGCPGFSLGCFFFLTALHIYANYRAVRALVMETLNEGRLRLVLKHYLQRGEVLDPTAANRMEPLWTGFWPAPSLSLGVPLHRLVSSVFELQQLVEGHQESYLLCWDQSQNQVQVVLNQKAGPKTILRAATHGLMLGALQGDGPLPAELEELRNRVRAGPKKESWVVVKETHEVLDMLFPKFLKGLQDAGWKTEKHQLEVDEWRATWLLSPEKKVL
Chain of UniProt P00915 (P00915 whole entry, looked up): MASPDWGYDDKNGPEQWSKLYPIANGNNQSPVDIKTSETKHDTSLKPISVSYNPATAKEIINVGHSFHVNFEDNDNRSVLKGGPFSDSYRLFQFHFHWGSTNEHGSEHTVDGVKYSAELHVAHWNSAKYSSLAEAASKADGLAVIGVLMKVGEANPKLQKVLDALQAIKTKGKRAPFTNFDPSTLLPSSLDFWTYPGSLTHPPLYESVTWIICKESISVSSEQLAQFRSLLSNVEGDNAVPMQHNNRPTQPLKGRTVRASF
Chain of UniProt P11802 (P11802 whole entry, looked up): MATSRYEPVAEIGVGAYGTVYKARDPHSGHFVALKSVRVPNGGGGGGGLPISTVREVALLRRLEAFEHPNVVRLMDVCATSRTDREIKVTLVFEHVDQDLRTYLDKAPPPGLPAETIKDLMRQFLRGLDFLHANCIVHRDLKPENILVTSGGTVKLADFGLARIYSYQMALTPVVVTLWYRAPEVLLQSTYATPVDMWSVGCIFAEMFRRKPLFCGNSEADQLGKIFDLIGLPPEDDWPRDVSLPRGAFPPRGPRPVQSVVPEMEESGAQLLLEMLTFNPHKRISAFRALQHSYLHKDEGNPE
Chain of UniProt Q8IWX8 (Q8IWX8 whole entry, looked up): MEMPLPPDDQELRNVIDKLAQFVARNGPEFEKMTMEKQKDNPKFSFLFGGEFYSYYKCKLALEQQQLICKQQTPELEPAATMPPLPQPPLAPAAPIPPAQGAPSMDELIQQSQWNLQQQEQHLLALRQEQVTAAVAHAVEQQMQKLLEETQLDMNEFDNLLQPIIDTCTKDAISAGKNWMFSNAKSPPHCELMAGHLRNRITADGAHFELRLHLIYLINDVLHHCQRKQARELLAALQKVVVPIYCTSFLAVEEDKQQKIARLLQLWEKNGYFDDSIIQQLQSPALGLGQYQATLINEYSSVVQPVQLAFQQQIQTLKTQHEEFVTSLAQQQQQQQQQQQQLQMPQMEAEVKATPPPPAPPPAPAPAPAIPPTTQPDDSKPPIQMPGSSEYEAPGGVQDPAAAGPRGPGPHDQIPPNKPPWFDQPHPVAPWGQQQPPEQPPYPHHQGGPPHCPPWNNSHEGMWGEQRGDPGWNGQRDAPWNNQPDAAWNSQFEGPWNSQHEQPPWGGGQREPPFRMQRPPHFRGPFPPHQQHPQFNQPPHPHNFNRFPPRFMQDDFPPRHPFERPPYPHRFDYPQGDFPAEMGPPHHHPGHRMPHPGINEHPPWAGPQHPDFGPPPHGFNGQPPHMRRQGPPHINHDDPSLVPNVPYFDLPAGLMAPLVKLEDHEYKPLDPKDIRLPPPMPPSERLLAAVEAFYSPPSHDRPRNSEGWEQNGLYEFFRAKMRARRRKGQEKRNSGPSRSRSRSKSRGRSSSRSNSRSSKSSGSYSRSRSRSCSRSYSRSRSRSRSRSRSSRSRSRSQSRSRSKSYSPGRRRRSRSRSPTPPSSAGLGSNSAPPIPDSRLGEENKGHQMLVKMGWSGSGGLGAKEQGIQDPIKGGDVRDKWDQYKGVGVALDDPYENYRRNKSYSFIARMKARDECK
Chain of UniProt P61024 (P61024 whole entry, looked up): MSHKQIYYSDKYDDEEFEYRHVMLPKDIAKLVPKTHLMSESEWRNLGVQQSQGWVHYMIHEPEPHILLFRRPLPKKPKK
Chain of UniProt Q99653 (Q99653 whole entry, looked up): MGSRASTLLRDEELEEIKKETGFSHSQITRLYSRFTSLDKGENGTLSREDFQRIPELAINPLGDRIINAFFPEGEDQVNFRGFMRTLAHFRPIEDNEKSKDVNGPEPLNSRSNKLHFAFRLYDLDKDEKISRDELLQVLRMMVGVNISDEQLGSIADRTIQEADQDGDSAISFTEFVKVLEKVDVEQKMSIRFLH
Chain of UniProt Q8WUX2 (Q8WUX2 whole entry, looked up): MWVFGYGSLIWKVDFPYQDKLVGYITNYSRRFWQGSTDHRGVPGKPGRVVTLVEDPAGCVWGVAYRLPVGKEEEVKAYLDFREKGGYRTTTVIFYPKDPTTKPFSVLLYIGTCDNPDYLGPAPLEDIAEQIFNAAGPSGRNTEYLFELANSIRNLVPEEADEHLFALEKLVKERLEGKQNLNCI

Target	log2 fold change (erlotinib)	log2 fold change [1]	log2 fold change [2]	log2 fold change [3]	log2 fold change [4]	log2 fold change [5]	log2 fold change [6]	log2 fold change [7]	log2 fold change [8]	log2 fold change [9]
CLPTM1L (UniProt Q96KA5)	0.011	0.04	-0.029	0.063	0.032	0.018	-0.002	-0.037	-0.022	0.017
CMTR1 (UniProt Q8N1G2)	-0.005	0.105	0.031	0.013	0.048	0.012	0.012	0.036	0.01	0.018
CHP1 (UniProt Q99653)	-0.022	0.024	0.097	0.012	-0.056	0.008	0.287 (active)	0.006	-0.07	0.091
CDK4 (UniProt P11802)	0.075	-0.244	-0.008	-0.086	0.329	0.11	-0.067	0.032		
CCDC9 (UniProt Q9Y3X0)	0.017	-0.116	-0.036	0.047	-0.045	0.034	0.027	-0.02	0.062	0.034
CREB3L2 (UniProt Q70SY1)	0.424	0.104	0.057	-0.264	0.113	-0.174	-0.1	-0.045	-0.206	0.173
CNTN4 (UniProt Q8IWV2)	0.284	-0.641 (active)	0.012	0.018	0.179	-0.095	0.05	0.097	-0.097	0.194
CDC25B isoform 4 (UniProt P30305)	-0.031	0.117	0.036	0.044	-0.062	0.131	-0.007	-0.047		
CHMP4C (UniProt Q96CF2)	0.036	0.06	0.476 (active)	-0.025	0.054	0.134	-0.064	-0.043	0.058	0.034
CHST11 (UniProt Q9NPF2)	-0.061	0.082	0.046	-0.054	-0.118	0.007	0.161	0.057	0.002	-0.067
CCAR1 (UniProt Q8IX12)	0.052	0.057	-0.002	0.014	0.071	0.039	-0.021	0.024	0.027	-0.085
COX20 isoform 2 (UniProt Q5RI15)	0.037	0.013	0.072	0.008	0.057	0.016	-0.092	-0.061	0	0.03
COQ9 (UniProt O75208)	0.035	0.082	0.006	0.016	0.034	0.056	0.012	0.008	-0.018	-0.001
CBS (UniProt P35520)	0.014	-0.031	0.039	-0.014	-0.026	0.013	-0.03	0.052	0.025	0.042
CFAP36 isoform 2 (UniProt Q96G28)	0.048	-0.11	-0.046	0.005	0.059	0.042	-0.068	0.007	0.127	-0.111
CHAF1A (UniProt Q13111)	-0.046	-0.014	-0.121	0.053	0.027	0.135	-0.047	-0.114		

Target	log2 fold change (erlotinib)	log2 fold change [1]	log2 fold change [2]	log2 fold change [3]	log2 fold change [4]	log2 fold change [5]	log2 fold change [6]	log2 fold change [7]	log2 fold change [8]	log2 fold change [9]
CKS1B (UniProt P61024)	-0.014	0	0.028	-0.013	0.044	0.029	0.11	-0.045	-0.012	0.034
CHAC2 (UniProt Q8WUX2)	0.025	-0.011	0.001	-0.012	-0.003	-0.033	-0.018	0.001	-0.025	0.093
CRYM-AS1 (UniProt A6NIL9)	0.13	-0.214	0.027	0.23	0.089	-0.725	0.024	0.073	-0.27	0.108
CHERP (UniProt Q8IWX8)	0.083	0.065	0.014	0.053	-0.03	0.09	0.026	-0.036	-0.084	-0.113
COPS8 (UniProt Q99627)	0.033	0.032	-0.005	-0.002	0.081	0.008	0.012	-0.042	-0.04	0.015
CDK13 (UniProt Q14004)	-0.064	0.039	-0.147	0.028	-0.126	-0.014	-0.012	-0.212	-0.006	-0.129
CKB (UniProt P12277)	0.011	0.045	0.052	0.035	0.018	-0.038	0.01	0.065	0.022	0.027
CA1 (UniProt P00915)	-0.025	0.022	0.03	0.006	-0.079	0.009	0.064	0.004	0.018	0.054
C16orf58 (UniProt Q96GQ5)	0.033	0.01	0.051	0.023	0.061	0.042	-0.001	-0.021	0.006	0.036
C9orf72 (UniProt Q96LT7)	0.095	0.021	0.02	-0.012	-0.068	-0.068	-0.086	-0.057	-0.205	0.211
CSNK2A1 (UniProt P68400)	-0.03	-0.011	0.006	0.024	0.139	0.296 (active)	-0.041	0.094	-0.003	-0.013
CLCN3 (UniProt P51790)	-0.024	0.079	-0.053	-0.045	0.023	0.07	-0.01	-0.03	-0.032	0.055
CD81 (UniProt P60033)	-0.065	0.033	0.059	0.039	-0.065	0.059	0.013	-0.043	0.098	0.206
CCNC (UniProt P24863)	-0.056	-0.077	-0.122	-0.026	0.096	0.256	-0.001	0.209		
CSNK1D (UniProt P48730)	0.033	-0.02	-0.143	0.011	-0.05	0.051	0.165	0.258	-0.035	-0.086
